In PubChem BioAssay AID750 (Sanford-Burnham Center for Chemical Genomics, 2007):
Hit rate of the full screen: of about 86,000 compounds, about 140 (0.16%) were called active. Shown is part of a subset that was picked to be rich in actives. Unmarked numbers belong to inactive results.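 How the source made its calls: active means activation factor of at least 2 for MT1-MMP transcription at 10 µM; inactive means the rest.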

Test: MT1-MMP promoter reporter activation – cell-based, luciferase luminescence, primary screen (AID 750)
Details: HT1080 MT1-MMP promoter luciferase reporter, overnight, at 10 µM, hits give high values
With CC(C)CC[n+]1ccn(C2=C([O-])c3ccccc3C(=O)/C2=N\S(=O)(=O)c2ccccc2)c1 the activation factor was 0.8. Compound CCOc1ccc(-c2nc(C)sc2CC(=O)O)cc1 has an activation factor of 1. In the case of O=C(NC(=O)c1ccccc1)NC(=O)c1ccccc1, the activation factor is reported as 1. With CC(C)OC(=O)CN1C(=O)C(=O)c2ccccc21 the activation factor was 1.3. With O=C(Cc1ccc(-n2c(=O)[nH]c3ccccc3c2=O)cc1)N1CCN(c2cccc(Cl)c2)CC1 the activation factor was 1. With COc1ccc(C(c2nnnn2C2CCCCC2)N2CCN(c3ccccc3F)CC2)cc1 (stereo not given) the activation factor was 1.1. Compound COC(=O)C1=C(C)N=C2SC(C)C(=O)N2C1/C=C/c1ccccc1 (stereo not given) has an activation factor of 1.1. For O=C(NCCc1ccccc1)c1ccc(OCCOc2ccccc2)cc1, the activation factor was 1. In the case of C=C(Cl)COC(=O)C1C2C=CC(C2)C1C(=O)O (stereo not given), the activation factor is reported as 1.1. Work on CC1(C)N=C(c2ccccn2)C(C)(C)N1O yielded an activation factor of 1. COc1ccc(S(=O)(=O)Nc2ccc3oc(C)c(C(C)=O)c3c2)cc1 showed an activation factor of 1.1. With O=C(CN1CCN(C(=O)c2ccco2)CC1)Nc1ccc2c(c1)OCO2 the activation factor was 1.4. Work on CCCc1nnc(NC(=O)c2cccs2)s1 yielded an activation factor of 1.4. Cc1ccc(CNC(=O)COc2ccc(S(=O)(=O)NC(C)C)cc2)cc1 showed an activation factor of 1.1. CSc1nc(C)cc(SC(C(C)=O)C(=O)Nc2ccccc2)n1 (stereo not given) showed an activation factor of 1.1. Work on CCn1c(CC(=O)Nc2ccc(C)cc2)nnc1SCC(=O)Nc1nc(C)cs1 yielded an activation factor of 1.1. O=C(/C=C/c1ccc(Cl)cc1Cl)c1cccnc1 gave an activation factor of 1. Work on CC(C)(C)N1CC(c2nc3ccccc3n2Cc2ccc(F)cc2)CC1=O (stereo not given) yielded an activation factor of 1.2. CCCCN(CC)CCNC(=O)c1[nH]c(C)c(C(C)=O)c1C showed an activation factor of 0.9. With CCCCc1nc(NCCN)c(C#N)c2c1CSC(C)(C)C2 the activation factor was 1.4. Work on Cc1ccc(C(=O)N2CCCC2)c(F)c1F yielded an activation factor of 1.2. Work on COc1ccc(NC(=O)CCN2CCCC2)c(OC)c1 yielded an activation factor of 1.2. Work on CC1=NN(C(C)C)C(=O)C1 yielded an activation factor of 1.2. In the case of O=C(Nc1nccs1)c1cc(S(=O)(=O)N2CCOCC2)c(Cl)cc1Cl, the activation factor is reported as 1. CCCNC(=S)N1CCC(NC(=O)C23CC4CC(CC(C4)C2)C3)CC1 showed an activation factor of 1.2. Work on CC/S(CC1CC1(Cl)Cl)=N\S(=O)(=O)c1ccc(C)cc1 (stereo not given) yielded an activation factor of 1. For CN(Cc1nc2ccccc2c(=O)[nH]1)Cc1cc(=O)oc2ccc3ccccc3c12, the activation factor was 1. For O=c1[nH]c(SCc2ccccc2)nnc1-c1ccccc1, the activation factor was 1.1. In the case of Cc1cc(C)n(-c2c(F)c(F)c(COC(=O)c3ccccc3)c(F)c2F)n1, the activation factor is reported as 1.1. N#Cc1ccc(C=NC(c2ccccc2)c2ccccc2)cc1 showed an activation factor of 1.2. Compound Cc1ccc(OCCCC(=O)Nc2ccc(N3CCOCC3)cc2)cc1 has an activation factor of 1.1. In the case of COC(=O)c1ccc(C(NC(=O)OCc2ccccc2)/C(C)=C/[C@@H](C)C(=O)NCc2ccc(OC)c(OC)c2)cc1 (stereo not given in full), the activation factor is reported as 1.4. CCOc1ccc(S(=O)(=O)NCCSc2ccccc2)cc1 showed an activation factor of 1.1. CCN(CC(=O)NC1CCS(=O)(=O)C1)c1nc(-c2cccnc2)nc2ccccc12 (stereo not given) showed an activation factor of 1.1. O=C1C2N=NN(CC(=O)N3N=C(c4cccc5ccccc45)CC3c3ccccc3)C2C(=O)N1c1ccccc1 (stereo not given) gave an activation factor of 1.2. For COc1ccc(N2CCN(C(=O)CNC(=O)c3ccc(C(C)(C)C)cc3)CC2)cc1, the activation factor was 1.1. Work on COc1ccc(/C=N/Nc2nc3ccccc3o2)cc1OC yielded an activation factor of 1.7. For O=C(Nc1nncs1)c1cccc(S(=O)(=O)N2CCCCC2)c1, the activation factor was 1. C=C(C)C(=O)Nc1cccc(C(C)=O)c1 gave an activation factor of 1.3. For CCn1c(SCC(=O)Nc2nc(C)cs2)nnc1C(C)NC(=O)c1ccccc1 (stereo not given), the activation factor was 1.3. For Cc1cc2nc(SCCN3CCOCC3)[nH]c2cc1C, the activation factor was 2 (active). With CCN1CCCC1Cn1cnc2c([nH]c3cc(OC)ccc32)c1=O (stereo not given) the activation factor was 1.1. In the case of COC(=O)[C@H](Cc1ccccc1)NC(=O)[C@@H]1C[C@H]1[C@@H](NC(=O)OCc1ccccc1)c1ccccc1, the activation factor is reported as 1.1. Compound CCCCNS(=O)(=O)c1ccc(S(=O)(=O)n2cnc3ccccc32)cc1 has an activation factor of 1.1. CCOC(=O)c1ccc2c(c1)nc(C)n2CC gave an activation factor of 1.6. C=C(C)CNC(=S)/N=c1\scc(C)n1CC gave an activation factor of 1.3. Compound COc1ccc(/C(O)=C2/C(=O)C(=O)N(CC3CCCO3)C2c2ccc(OC)c(OC)c2)cc1 (stereo not given) has an activation factor of 1.3. For CCOC(=O)C1=C(CCc2ccccc2)NC(=O)NC1c1ccc2ccccc2c1 (stereo not given), the activation factor was 1.4. Work on COc1ccc(C2C(C(C)=O)=C(O)C(=O)N2c2nccs2)cc1 (stereo not given) yielded an activation factor of 1. CC(C)C[C@@H](N)c1nnc(SCC(=O)c2ccc(Cl)cc2)o1 showed an activation factor of 1.1. O=C(CCc1ccccc1)NCC#CC(O)c1ccc(Br)cc1 (stereo not given) showed an activation factor of 1.2. With CSc1nc2nc3c(c(=O)n2[nH]1)CCC3 the activation factor was 1.2. Work on COc1ccccc1NC(=O)CC(NCCN(C)C)C(=O)O (stereo not given) yielded an activation factor of 1. Work on O=C(Nc1nnc(SCc2c(Cl)cccc2Cl)s1)C1CCCO1 (stereo not given) yielded an activation factor of 1.2. COc1ccccc1CCNC(=O)c1cnccn1 gave an activation factor of 1.2. Compound CN1CCN(C(=O)Cn2c(C(F)(F)F)nc3ccccc32)CC1 has an activation factor of 1.2. Compound CN(C)S(=O)(=O)c1ccc(NC(=O)COC(=O)c2n[nH]c3ccccc23)cc1 has an activation factor of 1.3. CCC(C)(C(=O)NC1CCCCC1)N(C)C(=O)c1ccc2c(c1)OCO2 (stereo not given) gave an activation factor of 1. For CC1CN(S(=O)(=O)c2ccccc2)C(C)CN1S(=O)(=O)c1ccccc1 (stereo not given), the activation factor was 1.3. Compound CCOc1ccc(NC(=O)CN(C)CC(=O)Nc2cccc(Cl)c2C)cc1OCC has an activation factor of 0.9. CC(N=Cc1nc(-c2ccccc2)oc1O)c1ccccc1 (stereo not given) showed an activation factor of 1.2. O=C(CC12CC3CC(CC(C3)C1)C2)Nc1ccc2c(c1)COC2=O showed an activation factor of 1. With Cc1ccc2c(c1)c1ncn(CCC3=CCCCC3)c(=O)c1n2C the activation factor was 1.3. CCn1nc(C)c(NC(=O)/C=C/c2ccc(OC)c(COc3ccc(Br)cc3)c2)c1C showed an activation factor of 0.9. Work on COc1ccc(NC(=O)Cn2c(=O)n(Cc3ccco3)c(=O)c3ccccc32)cc1 yielded an activation factor of 1. In the case of c1ccc(C(c2ccccc2)N2CCN(Cc3nnnn3C3CCCCC3)CC2)cc1, the activation factor is reported as 2 (active). CCS(=O)(=O)Nc1ccc(C2=NN(S(=O)(=O)c3ccc(F)cc3)C(c3ccco3)C2)cc1 (stereo not given) showed an activation factor of 1.1. Compound CCOC(=O)c1c(C)nc2c(c1C)c(=O)oc1ccccc12 has an activation factor of 1.1. In the case of O=C(c1cc2c(s1)CCC2)N1CCN(c2ccccc2)CC1, the activation factor is reported as 1.1. With Cc1noc(NS(=O)(=O)c2ccc(N/C=C/C(=O)c3ccccc3)cc2)c1C the activation factor was 1.3. Work on Cc1[nH]n(-c2ccc(Cl)cc2)c(=O)c1/C=N/n1c(C)nc2ccccc2c1=O yielded an activation factor of 1. In the case of Cc1cnc(NC(=O)CSc2nnc(C)s2)s1, the activation factor is reported as 1. CCOc1ccc(C(=O)NC(C(=O)NCc2ccccn2)C(C)C)cc1 (stereo not given) showed an activation factor of 1.3. For CC(C)C(NC(=O)c1ccc(Cl)cc1)C(=O)O (stereo not given), the activation factor was 1.1. Cc1cc(Oc2ccccc2)nc(N2CCOCC2)n1 gave an activation factor of 1.1. Compound COC(=O)[C@@]1(Cc2ccccc2)C=C[C@@H](C)N1 has an activation factor of 1.2. O=C(O)c1cc2ccccc2c(=O)s1 gave an activation factor of 1.1. CC1(C)Cc2cccc(OCC(N)=O)c2O1 gave an activation factor of 1.2. For C=CCn1c(SCc2c(C)noc2C)nc2sc3c(c2c1=O)CCC(C)C3 (stereo not given), the activation factor was 0.6. CCc1ccc(CNC(=O)C2CCCN(c3nc4ccccc4o3)C2)cc1 (stereo not given) showed an activation factor of 1.1. With COc1ccc(C2=Nc3cc(C)ccc3OC2)cc1 the activation factor was 0.9. c1ccc(CCn2nnnc2CN2CCN(C3CCCC3)CC2)cc1 gave an activation factor of 1.1. Work on O=C(COc1ccc(Cl)cc1)NCCSc1ccccc1 yielded an activation factor of 1.2. Work on COc1ccc(NC(=O)CSc2nc(NS(=O)(=O)c3ccc(C)cc3)cc(=O)[nH]2)cc1 yielded an activation factor of 1.3. For O=C(NCc1ccc2c(c1)OCO2)C12CC3CC(CC(C3)C1)C2, the activation factor was 1. O=C(O)CSCc1ccc(C(=O)O)o1 showed an activation factor of 1.2. With Cn1c(C(=O)OC(C(=O)NC2CCCCC2)c2ccccn2)cc2sccc21 (stereo not given) the activation factor was 1.2. With CCN1CCN(C(=O)c2cc3cc4ccc(OC)cc4nc3s2)CC1 the activation factor was 1.3. For Cc1cc(N/C=C\C(=O)c2ccc(Cl)c(Cl)c2)no1, the activation factor was 2.1 (active). For CC1=C(C(=O)OC(C)(C)C)C(c2ccc(Br)cc2)NC(=O)N1CCCC(=O)O (stereo not given), the activation factor was 1.1. CCC(C)NC(=O)C1CCCN(C(=O)NC2CCCCC2)C1 (stereo not given) gave an activation factor of 1.2. Work on CC1CCN(C(=O)CN(c2ccc(Oc3ccccc3)cc2)S(C)(=O)=O)CC1 yielded an activation factor of 1. For COc1ccc(CN(Cc2ccco2)S(=O)(=O)c2ccc(S(=O)(=O)N3CCCC3)cc2)cc1, the activation factor was 1. Compound COc1ccc(C)cc1S(=O)(=O)Nc1cccc(Cl)c1Cl has an activation factor of 1.1. In the case of Cc1ccc(S(=O)(=O)c2c(COC(=O)c3cccc(Cl)c3)c(-c3ccccc3)nn2C)cc1, the activation factor is reported as 1.1. CCCCCOC(=O)c1ccc(N2C(=O)C3C4C=CC(C4)C3C2=O)cc1 (stereo not given) showed an activation factor of 1.2. Work on O=C(NCc1ccccc1Cl)c1csc2c1CCCCC2 yielded an activation factor of 1.1. COc1ccc(OC)c(-n2nnnc2SCC(=O)Nc2cc(C)ccc2OC)c1 showed an activation factor of 1. With Cc1cc(C)n(-c2nc(O)cc(=O)[nH]2)n1 the activation factor was 1. CCCCNC(=O)C1CCCN(S(=O)(=O)c2ccc(S(=O)(=O)NCC(C)C)cc2)C1 (stereo not given) gave an activation factor of 1.2.
